A selection: hits, their analogues and other compounds. The true share with any hit is near 13%.
USP17 inh = human USP17-like deubiquitinase inhibition; purified USP17, Ub-rhodamine cleavage fluorescence, 3 h; inhibition, % at 50 µM; 6.5% of 47,000 active; AID 1645855
Target sequence (A8MUK1 whole entry, looked up): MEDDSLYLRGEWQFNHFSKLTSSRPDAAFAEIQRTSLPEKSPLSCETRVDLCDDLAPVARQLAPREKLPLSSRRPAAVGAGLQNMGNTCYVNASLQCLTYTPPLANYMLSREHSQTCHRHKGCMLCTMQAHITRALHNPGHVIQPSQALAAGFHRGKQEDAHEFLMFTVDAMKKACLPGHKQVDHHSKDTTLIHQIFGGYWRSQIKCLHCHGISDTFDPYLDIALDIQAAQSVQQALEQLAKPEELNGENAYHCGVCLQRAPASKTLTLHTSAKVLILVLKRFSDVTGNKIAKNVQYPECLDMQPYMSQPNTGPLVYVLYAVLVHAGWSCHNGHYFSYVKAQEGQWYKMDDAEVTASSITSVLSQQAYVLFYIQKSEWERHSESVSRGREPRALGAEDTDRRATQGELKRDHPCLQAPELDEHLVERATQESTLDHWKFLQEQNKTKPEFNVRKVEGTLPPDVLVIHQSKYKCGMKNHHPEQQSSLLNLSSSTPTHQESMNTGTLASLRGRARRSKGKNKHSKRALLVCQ
OTUD3 inh = inhibitors of human OTUD3 deubiquitinase. AID 1645858. Q5T2D3. purified OTUD3, Ub-rhodamine fluorescence, 2 h. 0.7% of 47,000 active. inhibition, % at 25 µM
USP8 block = blocks human USP8 ubiquitin-rhodamine cleavage; P40818; purified USP8, Ub-rhodamine cleavage fluorescence, 30 min; inhibition, % at 20 µM; 4.2% of 47,000 active
USP28 block = human USP28 deubiquitinase inhibition; purified USP28, Ub-rhodamine cleavage fluorescence, 30 min; inhibition, % at 25 µM; Q96RU2; 3% of 47,000 active
USP30 block = blocks human USP30 ubiquitin-rhodamine cleavage; purified USP30, Ub-rhodamine cleavage fluorescence; inhibition, % at 25 µM; Q70CQ3; 5.3% of 47,000 active; AID 1645860
USP10 inh = inhibitors of human USP10 deubiquitinase | Q14694 | purified USP10, Ub-rhodamine fluorescence, 60 min | inhibition, % at 20 µM | 1.1% of 47,000 active
* = called active by the depositor; / = no result given. No stated cut-off is given here; in the data, active means inhibition above about 30%; inactive means the rest.

SMILES | USP17 inh | OTUD3 inh | USP8 block | USP28 block | USP30 block | USP10 inh
COc1ccc(NC(=O)Cn2c(=O)n(CCCC(=O)NCCc3ccc(OC)c(OC)c3)c(=O)c3ccccc32)cc1Cl | 28 | 14 | 9 | 0 | 13 | 23
COc1ccc(S(=O)(=O)NCC(C)(C)SCc2ccc(F)cc2)cc1 | 21 | 6 | 10 | 8 | 31* | 10
CCn1c(=O)n(CC(=O)c2ccccc2)c2c(C(N)=O)nc(-c3ccc(C)o3)nc21 | 34* | -12 | -5 | -8 | -18 | 0
Fc1ccc(CN2CCC[C@H](Cn3nnc(-c4cccnc4)n3)C2)cc1 | 7 | 9 | -11 | 18 | 21 | -5
COc1ccc(C(=O)NCc2noc(C3CCCC3)n2)cc1OC | -4 | -4 | 1 | / | / | 0
Cc1cc(NC(=O)C2(c3ccc(F)cc3)CCCC2)n(-c2nc3ccccc3[nH]2)n1 | 0 | -4 | 70* | 0 | -5 | 11
CCN1CCN(c2ncc(-c3cc(=O)[nH]c(Nc4nc(C)c5cc(C)ccc5n4)n3)c(C)n2)CC1 | 11 | 9 | 14 | 10 | 17 | 0
CC1(C(=O)NCc2ccccc2)Cn2c(cc3ccccc32)C(=O)N1Cc1ccccc1 (centres undefined) | 50* | 15 | -162 | 23 | 0 | 16
CC1(C(=O)NCc2ccc(Cl)cc2)Oc2cccnc2NC1=O (centres undefined) | -10 | -6 | -4 | -8 | -20 | -4
FC(F)(F)Oc1ccc(-c2cnc(NCc3ccc(Cl)cc3)nc2)cc1 | 25 | 23 | 28 | 20 | 34* | 7
CC(=O)CSc1nc2sc3c(c2c(=O)n1-c1ccccc1)CCCC3 | 16 | 16 | 10 | 7 | 30* | 24
CC1CCN(c2ccc(N3CCC(C(=O)NC4CCCCC4)CC3)nn2)CC1 | -8 | -13 | -24 | -6 | -26 | -5
CC(=O)Nc1ccc(C(=O)NCc2ccccc2F)c(N2CCCCC2)c1 | -17 | -16 | -17 | 37* | -18 | 0
Cc1ccc(NC(=O)C(C)Nc2nc(Nc3ccccc3)nc(Nc3ccccc3)n2)cc1 (centres undefined) | 20 | 5 | -64 | 7 | 45* | 13
Cc1cc2cc(CNC(=O)c3ccccc3C(=O)O)ccc2n1C | 5 | -22 | 56* | -19 | -89 | -8
Cc1ccc2oc(-c3cc(NC(=O)c4cccc(-n5cnnc5)n4)ccc3O)nc2c1 | 26 | -4 | -1 | / | / | -1
O=C(Cn1c(=O)n(Cc2ccc(F)cc2)c(=O)c2ncccc21)NCc1ccc(F)cc1 | / | 20 | 44* | -8 | -56 | -1
Cc1cc(O)c(Oc2cc(C)cc(O)c2O)c(O)c1 | 47* | 34* | 0 | 47* | 31* | 2
Cc1cccc(-n2nc(C)c3c2NC(=O)CC3C(=O)c2ccc3c(c2)OCO3)c1 (centres undefined) | 0 | 5 | 13 | 10 | 8 | 0
CCOC(=O)c1cc2c(ccn2C)n1Cc1ccccc1C#N | -23 | -92 | 26 | -63 | -322 | -7
CC(=O)c1ccc(NC(=O)C2CCN(c3cncnc3N3CCCC3)CC2)cc1 | -14 | -8 | -3 | 89* | -12 | 1
Cc1cc(N2CCCC2)n2nc(CN3CCN(C(C)C)CC3)nc2n1 | 8 | 5 | 13 | 3 | 10 | -2
Cc1cc(C)n2nc(C(=O)NCc3ccc(Cl)cc3)nc2n1 | 2 | -5 | 8 | -7 | 18 | 3
CCCCOc1ccc(C(=O)Oc2ccc(-n3cnnn3)cc2)cc1 | 7 | 19 | 33* | 25 | 22 | 15
O=C(/C=C/c1ccc2c(c1)OCO2)Nc1nc2c(s1)COCC2 | 65* | 3 | -1 | 22 | 23 | -1
COc1ccc(NC(=O)Cn2c(=O)n(CCC(=O)N3CC=C(c4ccccc4)CC3)c(=O)c3ccccc32)cc1Cl | -6 | -1 | 0 | -5 | -5 | 3
O=S1(=O)CCC(Nc2ncnc3scc(-c4ccc(Cl)cc4)c23)C1 (centres undefined) | 13 | 13 | 8 | 4 | 5 | -4
Cc1cccc(C(=O)N2CCC[C@@]3(C[C@@H](Oc4cccc(F)c4)CO3)C2)n1 | -4 | 7 | 1 | -5 | -2 | 2
COC(=O)c1ccc(NC(=O)c2ccc(COc3cc(Cl)ccc3Cl)cc2)cc1 | 47* | 8 | 25 | 15 | 14 | 15

Screens from PubChem.
